Several values for one entry are separate records, joined by “and”; a condition that tells them apart may be missing. Equal values may be shown once. The whole screen tested about 5,500 compounds, of which about 2,000 (36%) were called active. Inconclusive results (about 18%) are left out. Rule as the data show it: active = normalized growth mostly below about 0.91 (no sharp cut-off); inconclusive = no clear call, values can overlap the other calls; inactive = mostly above about 0.92. The list shows a part of the results.
Experiment: chemical genetic growth profiling, strain panel (AID 1159580);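 also: tested at 20 µM; growth read once vehicle control cultures reached saturation at 30 °C; 1 = growth at the plate median or of vehicle wells; lower values mean less growth of the strain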
Conditions: S. cerevisiae deletion strains, growth OD

Measured: normalized growth

OC[C@H]1O[C@@H](O[C@@H]2[C@@H](CO)O[C@](O)(CO)[C@H]2O)[C@H](O)[C@@H](O)[C@H]1O
inactive: locus YAL021C, strain ccr4, hits give low values 1.02 | locus YAL026C, strain drs2, hits give low values 1.01 | locus YAL030W, strain snc1, hits give low values 1 | locus YBL061C, strain skt5, hits give low values 1.02 | locus YBR009C, strain hhf1, hits give low values 1.01 | locus YBR021W, strain FUR4, hits give low values 0.983 | locus YBR023C, strain chs3, hits give low values 0.995 | locus YBR171W, strain sec66, hits give low values 1.02 | locus YBR229C, strain ROT2, hits give low values 0.986 | locus YBR231C, strain swc5, hits give low values 1.01 | locus YBR279W, strain paf1, hits give low values 1.02 | locus YCL011C, strain gbp2, hits give low values 1.01 | locus YCL016C, strain dcc1, hits give low values 0.985 | locus YCL029C, strain bik1, hits give low values 0.988 | locus YCL069W, strain vba3, hits give low values 1.01 | locus YCR088W, strain abp1, hits give low values 1 | locus YDL005C, strain med2, hits give low values 1.03 | locus YDL035C, strain GPR1, hits give low values 1.01 | locus YDL040C, strain nat1, hits give low values 1.01 | locus YDL074C, strain BRE1, hits give low values 1 | locus YDL101C, strain DUN1, hits give low values 0.988 | locus YDL185W, strain tfp1, hits give low values 0.992 | locus YDL192W, strain arf1, hits give low values 0.993 | locus YDR001C, strain nth1, hits give low values 1.01 | locus YDR069C, strain doa4, hits give low values 1.02 | locus YDR101C, strain arx1, hits give low values 1.01 | locus YDR137W, strain rgp1, hits give low values 1.01 | locus YDR150W, strain NUM1, hits give low values 0.995 | locus YDR159W, strain sac3, hits give low values 1.01 | locus YDR162C, strain NBP2, hits give low values 1.01 | locus YDR195W, strain ref2 1.03 | locus YDR297W, strain sur2, hits give low values 1.01 | locus YDR318W, strain mcm21, hits give low values 0.981 | locus YDR334W, strain swr1, hits give low values 1.01 | locus YDR335W, strain msn5, hits give low values 1.02 | locus YDR388W, hits give low values 0.987 | locus YDR392W, strain spt3, hits give low values 0.949 | locus YDR502C, strain sam2, hits give low values 0.986 | locus YEL003W, strain gim4, hits give low values 1.01 | locus YEL037C, strain rad23, hits give low values 1 | locus YEL061C, strain CIN8 (second series), hits give low values 1.02 | locus YEL061C, strain CIN8, hits give low values 0.995 | locus YER015W, strain faa2, hits give low values 1 | locus YER016W, strain bim1, hits give low values 1.02 | locus YER110C, hits give low values 0.979 | locus YER111C, strain swi4, hits give low values 1 | locus YER155C, strain BEM2 (second series), hits give low values 1.03 | locus YER155C, strain BEM2, hits give low values 0.987 | locus YER167W, strain BCK2, hits give low values 0.995 | locus YFR010W, strain ubp6, hits give low values 1.02 | locus YGL078C, strain dbp3, hits give low values 0.963 | locus YGL086W, strain mad1, hits give low values 1 | locus YGL167C, strain pmr1, hits give low values 1.02 | locus YGL173C, strain kem1, hits give low values 1.01 | locus YGL227W, strain vid30, hits give low values 1.01 | locus YGL240W, strain doc1, hits give low values 1.03 | locus YGL248W, strain PDE1, hits give low values 0.983 | locus YGL253W, strain hxk2, hits give low values 0.99 | locus YGR135W, strain pre9, hits give low values 0.941 | locus YGR252W, strain gcn5, hits give low values 0.944 | locus YHR013C, strain ard1, hits give low values 1.03 | locus YHR027C, strain rpn1, hits give low values 1.01 | locus YHR030C, strain SLT2, hits give low values 0.993 and 0.984 | locus YHR079C, strain IRE1 (second series), hits give low values 0.983 | locus YHR079C, strain IRE1, hits give low values 0.989 | locus YHR094C, strain hxt1, hits give low values 0.979 | locus YHR129C, strain ARP1, hits give low values 0.992 | locus YHR142W, strain chs7, hits give low values 1 | locus YHR200W, strain rpn10, hits give low values 0.978 | locus YIL066C, strain RNR3, hits give low values 0.994 | locus YIL073C, strain SPO22, hits give low values 0.973 | locus YIL125W, strain kgd1, hits give low values 0.978 | locus YIR030C, strain dcg1, hits give low values 0.987 | locus YJL092W, strain hpr5, hits give low values 1.01 | locus YJL095W, strain BCK1 (second series), hits give low values 1.01 | locus YJL095W, strain BCK1, hits give low values 0.977 and 0.994 | locus YJL115W, strain asf1, hits give low values 1.01 | locus YJL129C, strain trk1, hits give low values 1.01 | locus YJL134W, strain LCB3, hits give low values 0.995 | locus YJL154C, strain vps35, hits give low values 1.02 | locus YJL164C, strain tpk1, hits give low values 0.984 | locus YJL166W, strain qcr8, hits give low values 1.01 | locus YJL168C, strain set2, hits give low values 0.976 | locus YJL187C, strain SWE1 (second series), hits give low values 0.993 | locus YJR043C, strain POL32, hits give low values 1.02 | locus YJR066W, strain TOR1, hits give low values 0.942

From PubChem BioAssay AID1159580 (chemical genetic matrix, 2015)
